{"source": "PubChem BioAssay AID588855", "about": "(National Center for Advancing Translational Sciences (NCATS), 2011)", "note": "Out of some 410,000 compounds screened, about 5,000 (1.2%) were called active. Inconclusive results (about 13%) are left out. The list comes from a sample in which actives are over-represented; it also holds similar structures and randomly drawn compounds. A number with no mark means an inactive call. The call rests on the fitted dose curve; in most records, active means well fitted inhibition curve with a large enough effect; inconclusive means small, poorly fitted or top-dose-only effect; inactive means no such curve, though single readings can be large or run the other way. Potency means the concentration at half of the fitted maximal effect.", "data": [{"assay": "qHTS for Inhibitors of TGF-b; further: nearly all actives have a fitted effect of over 65% in size", "conditions": "HepG2 CAGA-GFP TGF-b/SMAD3 reporter, GFP fluorescence, 18 h, TGF-beta stimulated, 500 pg/mL final; series mostly up to 46.1 µM; activity, negative = inhibition: at the top concentration", "excerpt": "TGF-b is a main component in the TGF-b signaling pathway which plays diverse roles in cellular and development pathways. TGF-b is the mediated by the transcription factors Smads. Although the Smad-dependent pathway is the primary canonical TGF-b signaling node, TGF-b1 can also activate alternative signaling pathways, including those involving MAPK (ERK, JNK and p38). This interaction may mediate or enhance Smad-dependent responses, or can exert Smad-independent effects. The complexity of this signaling cascade allows the TGF-b superfamily to perform unique, overlapping or redundant functions. We believe that targeting the TGF-beta pathway at the Smad-transcription factor level may eliminate the consequences of disrupting the entire pathway and offer specificity without affecting other signaling pathways. Smad3 is the primary transducer of TGF-b's signals and Smad3 regulates many functions attributed to TGF-b signaling. We hypothesize that Smad3 inhibitors will selectively eliminate Smad3-specific TGF-beta signals without undesired off-target effects. We aim to identify Smad3-small molecule antagonists using a quantitative high throughput screening (qHTS) approach.\nA high-throughput assay was developed to screen the NIH Molecular Libraries Small Molecule Repository (MLSMR). This is a cell based assay, where TGF-b is tagged with GFP. A counterscreen is run that looks at cytotoxicity (please see summary AID).\nMH087449NIH Chemical Genomics Center [NCGC]\nNIH Molecular Libraries Probe Centers Network [MLPCN]\nAssay Submitter (PI): Sushil Rane, National Institute of […]\nSuspensions of trypsinized HEPG2 CAGA-GFP cells were dispensed into white, tissue culture-treated, solid 1536-well plates at 5uL/well (1000 cells/well final concentration) in DMEM medium supplemented with 1% FBS. Plates were incubated at 37 degrees C for 2 hours, after which 23 nL of compounds or DMSO were delivered to each well using a pin tool. One uL of recombinant TGF-beta in DMEM (1% FBS) was then dispensed (500 pg/mL final concentration), and plates were incubated at 37 degrees C for 18 hours. The plates were measured on an Acumen eX3 Explorer plate reader for GFP fluorescence (ex488/em500-530). GFP values were calculated by determining the mean GFP fluorescence of individual cells, and compiling these values for each well to determine a total well GFP signal. The %Activity was determined from the corrected fluorescence values. A titration of the known TGF-B inhibitor SB431542 was included to monitor plate performance, while unstimulated HEPG2 (-TGF-B) control wells were used to normalize %Activity of identified inhibitors; unstimulated wells corresponded to 100%Activity (full inhibition), while stimulated cell controls (+DMSO) were used to normalize 0%Activity (no inhibition).\nConcentration-response curves were fitted to the signals arising from the resulting fluorescence. The concentration-effect curves were then classified based on curve quality (r2), response magnitude and degree of measured activity, and compounds were subsequently categorized based on their curve class.", "units": {"activity, negative = inhibition": "%"}, "values": [{"molecule": "COc1cccc(-c2cccc(NC(=O)C3CCN(C4CCC4)CC3)c2)c1", "activity, negative = inhibition": -0.372}, {"molecule": "S=c1[nH]c(=S)c2n[nH]nc2[nH]1", "activity, negative = inhibition": 4.69}, {"molecule": "O=Cc1cn(CCOc2ccc(F)cc2)c2ccccc12", "Potency": "3.98 µM (active)"}, {"molecule": "CCCCCCCCn1c2c(c(=N)c3c1CCC3)CCCC2", "Potency": "8.91 µM (active)"}, {"molecule": "Cc1ccc(NC(=O)c2ccc3[nH]c(C)cc(=O)c3c2)c(C)c1", "activity, negative = inhibition": -2.49}, {"molecule": "Cc1ccc(-n2c(SCC(=O)c3ccccc3)nc3c([nH]c4ccccc43)c2=O)cc1", "activity, negative = inhibition": 7.46}, {"molecule": "CCOC(=O)c1c(C)[nH]c(CCC(=O)NCCCN2CCN(c3cc(C)ccc3C)CC2)c1C", "activity, negative = inhibition": -20.3}, {"molecule": "Cc1ccc(Cn2c(=O)n(CCCC(=O)NCc3ccccc3Cl)c(=O)c3ccccc32)cc1", "activity, negative = inhibition": 3.91}, {"molecule": "CCOc1ccc(NC(=O)C2CCN(S(=O)(=O)c3cc(-c4noc(C)n4)ccc3C)CC2)cc1", "activity, negative = inhibition": -5.16}, {"molecule": "Cc1ccc(C)c(N2CCN(C(=O)CCc3c(C)nc4c(c3C)c(=O)n(C)c(=O)n4C)CC2)c1", "activity, negative = inhibition": -24.3}, {"molecule": "CCOC(=O)c1c(SCC(=O)Nc2cccc(C)c2C)nc(=O)[nH]c1C", "activity, negative = inhibition": 14.4}, {"molecule": "COc1cc(C(=O)N2CCN(c3ccc(Nc4ccc(C)cc4)nn3)CC2)cc(OC)c1OC", "activity, negative = inhibition": -7.49}, {"molecule": "Cc1ccc(-n2c(SCC(=O)N3c4ccccc4Sc4ccccc43)nnc2-c2ccncc2)cc1", "activity, negative = inhibition": 7.18}, {"molecule": "Cc1ccc(-c2cc(-c3coc4ccccc4c3=O)c3c(n2)-c2cc(Cl)ccc2OC3)cc1", "activity, negative = inhibition": 0.312}, {"molecule": "Cc1ccn2c(-c3csc(Nc4ccc(C(=O)O)cc4)n3)c(C)nc2c1", "activity, negative = inhibition": -5.02}, {"molecule": "CCOc1ccc(CCN2C(=S)N([C@@H](CC(C)C)CN3CCC[C@@H]3CN3C(=S)NC[C@@H]3Cc3ccc(O)cc3)C[C@@H]2Cc2ccc(O)cc2)cc1", "Potency": "11.2 µM (active)"}, {"molecule": "CCCOc1ccc(F)cc1-c1cc(C(=O)Nc2ccc(F)c(Cl)c2)[nH]n1", "Potency": "11.2 µM (active)"}, {"molecule": "CCOc1ccc(Cl)cc1-c1cc(C(=O)NCc2cccs2)[nH]n1", "activity, negative = inhibition": 2.8}, {"molecule": "CCOC(=O)c1ccc(N2C(=O)c3n[nH]c(-c4ccco4)c3C2c2ccc(O)cc2)cc1", "note": "(stereo unspecified)", "Potency": "15.8 µM (active)"}, {"molecule": "COc1ccc(S(=O)(=O)NCCOc2ccccc2)cc1F", "activity, negative = inhibition": 16.2}, {"molecule": "CCOc1ccc(NC(=O)c2cc(S(=O)(=O)N3CCCC3)c[nH]2)cc1", "activity, negative = inhibition": -24.4}, {"molecule": "CSc1n[nH]c(-c2ccco2)n1", "activity, negative = inhibition": 3.47}, {"molecule": "CCCNC(=O)c1ccc(Cn2c(SCC(N)=O)nc3ccccc3c2=O)cc1", "activity, negative = inhibition": 6.6}, {"molecule": "Cc1nc2c(OCc3ccc(Cl)cc3Cl)cccn2c1N(C)CC1CC1", "Potency": "11.2 µM (active)"}, {"molecule": "CCOc1ccc(NC(=O)CN(Cc2ccccc2)S(=O)(=O)c2ccc(Cl)cc2)cc1", "activity, negative = inhibition": -14.5}, {"molecule": "Cc1ccc2c(c1)N(C(=O)Nc1ccc(Br)cc1F)CCO2", "activity, negative = inhibition": 1.64}, {"molecule": "Cc1ccc(-c2nc3cccc(C)n3c2Nc2ccc3c(c2)OCCO3)cc1", "activity, negative = inhibition": 8.92}, {"molecule": "Cc1nc(-c2ccccc2)sc1C(=O)/C=C/c1ccccc1", "Potency": "10 µM (active)"}, {"molecule": "CN(C)C(CNC(=O)c1ccc(OCc2cn3ccccc3n2)cc1)c1ccco1", "note": "(stereo unspecified)", "activity, negative = inhibition": 9.62}, {"molecule": "Cc1cc(Br)ccc1NC(=O)Cn1cnc2sc(C)c(S(=O)(=O)N3CCN(C)CC3)c2c1=O", "activity, negative = inhibition": 5.55}, {"molecule": "Brc1ccc(C2=CC(c3ccco3)n3ncnc3N2)cc1", "note": "(stereo unspecified)", "activity, negative = inhibition": 64.9}, {"molecule": "O=C(c1ccco1)N(Cc1cccs1)c1ccc(O)cc1", "activity, negative = inhibition": 0.933}, {"molecule": "COc1cc(NC(=O)c2[nH]cnc2C(N)=O)cc(C(=O)Nc2cccc(C(F)(F)F)c2)c1", "Potency": "4.47 µM (active)"}, {"molecule": "O=C(CCl)N(Cc1cccc([N+](=O)[O-])c1)c1cccc(Cl)c1", "Potency": "11.2 µM (active)"}, {"molecule": "Cc1nc2sc(C)c(C)n2c(=O)c1S(=O)(=O)NCCc1ccc(Cl)cc1", "activity, negative = inhibition": -6.27}, {"molecule": "Cc1cccc(N2CCN(C(=O)Cn3ncc4c5ccccc5n(C)c4c3=O)CC2C)c1", "note": "(stereo unspecified)", "activity, negative = inhibition": 13.2}, {"molecule": "CC(C)(CCl)C(=O)Nc1ccc(Sc2ccc(F)cc2)cc1", "activity, negative = inhibition": 0}, {"molecule": "Cc1oc(C)c2c(=O)cc(-c3ccc4c(c3)OCO4)cc(OC(=O)c3ccc(Cl)cc3)c12", "activity, negative = inhibition": 59.8}, {"molecule": "O=C(CC1C(=O)N(c2ccccc2)C(=O)N1CCc1cccs1)Nc1ccc(F)cc1", "note": "(stereo unspecified)", "activity, negative = inhibition": -1.13}, {"molecule": "C/C(=N\\NC(=O)Cc1ccc(Cl)cc1)c1ccccn1", "Potency": "3.98 µM (active)"}, {"molecule": "COc1cc(C(=O)N2CCC(c3ccncc3)CC2)cc(OC)c1OC", "activity, negative = inhibition": 0.25}, {"molecule": "Cc1ccccc1Cn1nc(C)c(NC(=O)c2cc(-c3ccc(F)cc3)on2)c1C", "activity, negative = inhibition": -9.57}, {"molecule": "C[C@@]12C(=O)N(c3cccc(Br)c3)C(=O)N1[C@H](c1ccc(Cl)cc1)[C@@H]1C(=O)N(C3CCCCC3)C(=O)[C@@H]12", "Potency": "11.2 µM (active)"}, {"molecule": "Cc1cccc(-c2nnc(SC(C)C(=O)Nc3ccccc3)n2C)c1", "note": "(stereo unspecified)", "activity, negative = inhibition": -24.7}, {"molecule": "O=C(CSc1nc2c(c(=O)[nH]1)CN(Cc1ccc3c(c1)OCO3)CC2)Nc1cc(F)ccc1F", "activity, negative = inhibition": -4.36}, {"molecule": "CCc1cccc(CC)c1NC(=S)NCc1ccc2[nH]c(C)cc2c1", "activity, negative = inhibition": -7.74}]}]}
